Results filed as inconclusive are left out. Unmarked numbers belong to inactive results. The source made the active and inactive calls. Calls come from the whole dose curve; as a rule, active = well fitted activation curve with a large enough effect in the signal ratio; inconclusive = small, poorly fitted or top-dose-only effect, or effect the other way, or a change in a side signal; inactive = flat fitted curve, though single readings scatter; the % refers to the signal ratio.
Experiment: qHTS assay for small molecule agonists of the antioxidant response element (ARE) signaling pathway (AID 651741); for activation: % of control where 0% means no effect
Details: HepG2 ARE-bla reporter, beta-lactamase FRET ratio, 16 h; series mostly up to 96 µM; activation: at the top concentration
From the text: National Center for Advancing Translational Sciences [NCATS]
NIH Chemical Genomics Center [NCGC]
U.S. Environmental Protection Agency [EPA]
National Institutes of Environmental Health Sciences [NIEHS]
National Toxicology Program [NTP]
Oxidative stress has been implicated in the pathogenesis of a variety of diseases ranging from cancer to neurodegeneration. The antioxidant response element (ARE) signaling pathway plays an important role in the amelioration of oxidative stress. The CellSensor ARE-bla HepG2 cell line (Invitrogen) can be used for analyzing the Nrf2/antioxidant response signaling pathway. Nrf2 (NF-E2-related factor 2) and Nrf1 are transcription factors that bind to AREs and activate these genes. The CellSensor ARE-bla Hep G2 cell line contains a beta-lactamase reporter gene under control of the Antioxidant Response Element (ARE) stably integrated into HepG2 cells. The activation of the report gene under culture conditions can be detected by fluorescence intensity. This cell line can be used to screen chemicals in a 1536-well plate format and to identify agonists that induce oxidative stress.
The ARE-bla cells were dispensed at 2,000 cells/5 ul/well in 1536-well black wall/clear bottom plates using a Multidrop dispenser. After the assay plates were incubated at a 37 C/5% CO2 incubator for 5 hours, 23 nL of compounds dissolved in DMSO, positive controls or DMSO only was transferred to the assay plate by a pin tool. The plates were incubated at 37 C for 16 hours. After 1 uL of LiveBLAzer B/G FRET substrate was added using a Flying Reagent Dispenser, the plates were incubated at room temperature for 2 hours, and fluorescence intensity was measured by an Envision plate reader.
Potency is the fitted concentration of half-maximal effect.

| Structure (SMILES) | Potency | activation [%] |
| --- | --- | --- |
| Cc1noc(NS(=O)(=O)c2ccc(N)cc2)c1C | inactive | – |
| COc1ccc2cc3[n+](cc2c1OC)CCc1cc2c(cc1-3)OCO2 | 33.5 µM (active) | – |
| Cc1cc(NS(=O)(=O)c2ccc(N)cc2)no1 | – | 0.813 |
| Cc1nnc(NS(=O)(=O)c2ccc(N)cc2)s1 | – | 4.16 |
| NNC(=O)c1ccncc1 | – | 2.11 |
| CCc1cc(C(N)=S)ccn1 | – | -1.2 |
| O=C(N[C@H](CO)[C@H](O)c1ccc([N+](=O)[O-])cc1)C(Cl)Cl | – | 0.648 |
| Cc1ncc([N+](=O)[O-])n1CCO | – | -0.558 |
| O=C(O)c1cc(=O)[nH]c(=O)[nH]1 | – | 1.46 |
| Cc1ccnc2c1NC(=O)c1cccnc1N2C1CC1 | – | -0.886 |
| NC(N)=NC(N)=NCCc1ccccc1 | 37.6 µM (active) | – |
